According to PubChem BioAssay (NCI):
The panel holds about 79,000 compounds, 15% with a hit somewhere; the sample as a whole holds those more often. A number with no mark means an inactive call. The source made the active and inactive calls. Cut-off read from the data, not from the text of the source: active = growth inhibition above about 70%; inactive = the rest.

Tests used:
[1] = NCI Yeast Anticancer Drug Screen. Data for the rad50 strain (AID 155);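 note: 0% = growth of vehicle-only cultures of the same strain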; settings: S. cerevisiae rad50 strain growth inhibition; at 50.0 µM; hits give high values
In short: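 Compounds were tested on a yeast strain with an engineered DNA damage repair alteration; the reported value is growth inhibition normalised to vehicle treatment.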

[2] = NCI Yeast Anticancer Drug Screen. Data for the mec2-1 strain (AID 157); settings: S. cerevisiae mec2-1 strain, at 50.0 µM, hits give high values
In short: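 Vehicle-treated cultures served as reference for growth inhibition of compound-exposed mec2-1 yeast.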

[3] = NCI Yeast Anticancer Drug Screen. Data for the sgs1 mgt1 strain (AID 161);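 note: 0% = growth of cultures given vehicle only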; settings: S. cerevisiae sgs1 mgt1 strain, at 50.0 µM, hits give high values
In short: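 Inhibition of yeast growth, normalised to vehicle-treated controls, is reported for a strain bearing genetic alterations in DNA damage repair.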

[4] = NCI Yeast Anticancer Drug Screen. Data for the cln2 rad14 strain (AID 165);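 note: 0% = growth equal to vehicle treated cultures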; settings: S. cerevisiae cln2 rad14 strain, at 50.0 µM, hits give high values
In short: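 Each compound was tested on cln2 rad14 yeast. Inhibition of growth was calculated against vehicle-exposed controls.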

[5] = NCI Yeast Anticancer Drug Screen. Data for the bub3 strain (AID 167); settings: S. cerevisiae bub3 mutant strain, at 50.0 µM, hits give high values
In short: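 Growth of a checkpoint-deficient yeast mutant is measured after compound exposure. Values represent inhibition relative to vehicle.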

[6] = NCI Yeast Anticancer Drug Screen. Data for the mlh1 rad18 strain (AID 175); settings: S. cerevisiae mlh1 rad18 strain growth inhibition; at 50.0 µM; hits give high values
In short: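 Vehicle-treated cultures served as the reference for growth inhibition in a yeast strain carrying DNA damage repair alterations exposed to each compound.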

Compound	growth inhibition [1] [%]	growth inhibition [2] [%]	growth inhibition [3] [%]	growth inhibition [4] [%]	growth inhibition [5] [%]	growth inhibition [6]
C/C(Nc1ccc(Cl)cc1)=C1/CCOC1=O	19.1	5.7	35.5	13.1	11.7	-24.9%
CC(C)Cc1[nH]nc2c1C(=O)C(Nc1ccccc1)=CC2=O	22.5	25.3	12.6	-7.65	2.75	23.4%
Nc1ncnc2nc[nH]c12	-8.7	-6.7	13.9	-24.7	-12.1	-5.7%
O=C1NC(=O)C(F)[CH]([Ge](=[O])[O][Ge](=[O])[CH]2NC(=O)NC(=O)C2F)N1 (stereo unspecified)	-7.45	-8.85	0.2	-7.35	0.7	-17.9%
Clc1ccc(/C=C2\c3ccccc3-c3nc4ccccc4nc32)cc1	-6.7	-8.05	-8.65	-13.4	-8.25	-21.9%
COc1ccc(-c2c([O-])oc(-c3ccccc3)[n+]2C)cc1	17.8	-18.4	-6.2	7.3	3.1	-4.1%
CC(=O)c1c(C)cc2cccc(OC3OC(CO)C(O)C(O)C3O)c2c1O (stereo unspecified) (tested in a mixture with another compound)	9.1	8.2	-18.6	0	-7.25	-56.3%
COc1ccc(N2C(=O)/C(=C\c3ccc(N(CCC#N)CCC#N)cc3)N=C2COc2ccccc2)cc1	0.8	-2.2	4.45	8.7	-1.35	1.3%
CCCCCCCCCCCCCCCCS(=O)(=O)N/N=C(/C)N(C)c1ccc(OC)cc1	-15.4	-32.4	-6.1	-10.4	-15.4	-7.15%
COC(=O)C1Cc2ccccc2C1=O (stereo unspecified)	-1.75	-13.2	-14.8	-40.5	-11.8	-6.45%
CCOC(=O)c1sc(C(=O)OCC)c2c1-c1cccc3cccc-2c13	-35.6	13.1	4.35	-48	15.1	-9.95%
Cc1nn(C(N)=S)c(C)c1N=Nc1ccc(Cl)cc1	9.6	-0.25	10.8	-62.8	-8.35	19.9%
CN(C)c1ccc(/C=N/N=C2\C(=O)Nc3c(Cl)cc(Cl)cc32)cc1	25.2	-0.25	56.8	43.1	43.5	78.8% (active)
CCOC(=O)c1cn(C2OC(COC(=O)c3ccccc3)C(OC(=O)c3ccccc3)C2OC(=O)c2ccccc2)c(=O)nc1N (stereo unspecified)	-1.05	-12.2	18	-32	7.45	-7.15%
N#CCCOCCSCCC#N	3	5.15	-5.95	-5.45	1	-1.8%
Cc1ccc(C2CC(c3ccc([N+](=O)[O-])cc3)=Nc3ccccc3S2)cc1 (stereo unspecified)	6.4	-1.75	15.1	14.7	20.5	8.6%
CCCCn1c(=O)cc(C(=O)O)c2ccccc21	1.7	-12.7	-0.5	-9.25	-7.9	0.05%
Cc1cccc(C)c1NC(=O)C(=O)C(C#N)c1c(Cl)cccc1Cl (stereo unspecified)	-38	5.2	16.4	-25.2	-4.85	10.7%
O=C(O)CCCC[P+](c1ccccc1)(c1ccccc1)c1ccccc1	21.1	7.8	13.5	7.5	35.3	27.8%
CC(C)(C)COc1ccc2c(c1)C1=NC2=NC2=NC(=NC3=NC(=NC4=NC(=N1)c1ccc(OCC(C)(C)C)cc14)c1ccc(OCC(C)(C)C)cc13)c1ccc(OCC(C)(C)C)cc12	12.8	1.1	-10.1	-14.6	-5.45	18.4%
CCC(=O)NC(C(=O)O)C(C)(C)S (stereo unspecified)	-0.4	-3.65	0.1	5.9	2.4	-3.95%
